# In ChEMBL document CHEMBL3988442, “University of Dundee, Small-Polar-MMV Screening Library” (2021):
# The campaign covered roughly 69,000 compounds. About 10 (0.01%) showed an effect of 50% or more. Only a selection was taken, and strong results are over-represented in it overall.
# Molecular target: ClpP1P2 (Mycobacterium tuberculosis (strain ATCC 25618 / H37Rv)) (UniProt P9WPC5+P9WPC3)
# Assay: in vitro assay to detect presence of AMC directly proportional to the activity of ClpP1P2. GHDDI collaboration.
# Type: functional
# Parameters: scale not given: direction of the effect not stated beside the values
# Conditions: 50 µM
row,SMILES,Percent Effect
1,CN(C)S(=O)(=O)N1CCO[C@H]2[C@H](Oc3cccnc3)CC[C@@H]21,-10.1%
2,CC(=O)N1CCC(c2cncc(N3CCCCCC3)n2)CC1,-8.81%
3,C[C@H]1C[C@H]2CN(C(=O)CCc3ccccc3)CC[C@H]2O1,-7.99%
4,COc1ccc(CN2C[C@H]3C[C@H](C(=O)Nc4cccnc4)[C@@H](C2)O3)cc1,7.77%
5,C[C@@H]1C(=O)NC[C@H]2CN(CCc3ccccc3)C[C@H]21,11.1%
6,Cc1cccnc1[C@]1(O)CC[C@H]2CN(Cc3cccc(Cl)c3Cl)C[C@H]21,0.575%
7,Cc1ccc2[nH]c(CO[C@H]3CN(c4ccc(C#N)cn4)C[C@H]3F)nc2c1,78.4%
8,Cc1nn(C)c(C)c1S(=O)(=O)N1CC[C@H]2O[C@@H](C)C[C@H]2C1,9.45%
9,COCC(=O)N1CCC[C@]2(C(=O)N(C)C)CN(c3ccccn3)C[C@@H]2C1,-0.178%
10,CCN1C[C@H]2CCN(C(=O)c3cc[nH]n3)CC[C@H]2S1(=O)=O,-1.84%
11,CNCCN1C(=O)CC[C@H]2CN(c3cnc4ccccc4n3)CC[C@H]21,-92.8%
12,Cc1nc2cc(C3CCN(Cc4cccc(F)c4F)C3)nn2c(O)c1C (centres undefined),4.6%
13,CN(C)C(=O)[C@H]1CC[C@@H]2[C@@H](CCN2Cc2ccccn2)O1,-3.56%
14,c1ccc(CO[C@H]2C[C@@H]3CN(Cc4cncnc4)C[C@@H]3C2)cc1,-9.01%
15,CCc1cnc(N2C[C@H]3C[C@H](C(=O)N4CCOCC4)[C@@H](C2)O3)nc1,7.75%
16,Fc1cnc(N2CCO[C@H]3[C@H](OCCN4CCCC4)CC[C@@H]32)nc1,-0.916%
17,Cc1cnc(N2C[C@H]3CCCC(N(C)Cc4ccccn4)[C@H]3C2)nc1 (some centres undefined),6.27%
18,O=C(c1ccoc1)N1CCO[C@@H]2CNC[C@@H]21,-6.03%
19,COCCN1C[C@H]2CC[C@@H]1CN(C(=O)c1ccc(Cl)cc1)C2,2.81%
20,NCC1Cc2cc(Oc3cc(F)c(CN4CCCC4)c(F)c3)ccc2O1 (centres undefined),72.6%
21,Cc1ccnn1CCC(=O)N1C[C@H]2CC[C@@H]1CN(CC(=O)N(C)C)C2,10.3%
22,Cc1ncsc1CN1CC[C@H]2OCC[C@@]2(C(=O)NCC2CC2)C1,8.1%
23,Fc1cccnc1O[C@H]1CN(Cc2ccoc2)[C@@H]2CCCO[C@H]12,5.17%
24,Cc1noc([C@@H]2C[C@H]3CN(Cc4ccc5c(c4)OCO5)C[C@H]3O2)n1,2.95%
25,Cc1cccc(CN2CCCC[C@H]3CN(c4ncccn4)C[C@H]32)c1,3.15%

row,SMILES,Percent Effect
1,Cn1cccc1C(=O)N1CC[C@H]2[C@H](CO[C@H]2CNS(C)(=O)=O)C1,5.31%
2,COc1ccc(CN2C[C@@H](N(C)Cc3ccco3)[C@H]3OCCC[C@H]32)cc1,8.12%
3,O=C(N1CCCC1)N1C[C@H]2CC[C@@H]1CN(Cc1ccncc1)C2,-3.97%
4,COc1cc2c(cc1-c1nc3c(cnn3C(C)C(C)C)[nH]1)OCO2 (centres undefined),-3.85%
5,Cc1nc(NCC2CC2)nc2c1COCC21CCN(C(=O)C(C)(C)C)C1 (centres undefined),97.5%
6,O=C(CCN1C[C@H]2CC[C@@H]1CN(c1ncccn1)C2)NCc1ccco1,-5.46%
7,COCCNC(=O)[C@H]1C[C@@H]2CCN(c3ccncn3)C[C@H]2O1,-14.9%
8,COc1ccc(N2CCN(C(=O)[C@H]3[C@@H]4CNC[C@@H]43)CC2(C)C)cc1,-7.82%
9,CC1=N[C@@]2(CC[C@@H]3CN(Cc4cccc(Cl)c4)C[C@@H]32)C(=O)N1CC1CC1,3.49%
10,CCN(CC)Cc1cc(C(=O)N2CC[C@@]3(O)CCCC[C@H]3C2)c(C)o1,-7.09%
11,N#Cc1cccc(CN2CC[C@@H]3[C@@H]2CC(=O)N3CCN2CCCC2)c1,-6.88%
12,Cc1noc([C@]23COC[C@H]2CN(Cc2cc(C)on2)C3)n1,14.7%
13,Cc1cnc(CNC(=O)[C@@H]2CC[C@@H]3[C@@H](CCN3Cc3ccco3)O2)cn1,-0.464%
14,CCCN1CCN(C(=O)c2cnc(C)nc2)[C@H]2CS(=O)(=O)C[C@H]21,5.85%
15,CN(C[C@H]1CN2CC[C@H]1C[C@@H]2CNC(=O)c1ccco1)c1ccccc1,3.33%
16,O=C(O)[C@@]12CN(c3cnccn3)C[C@@H]1CN(C1CCOCC1)C2,-12.3%
17,CC(C)N1C[C@@H]2CN(C(=O)NCc3ccccc3)CCC[C@]2(C(=O)O)C1,-0.327%
18,O=C(c1ncccn1)N1C[C@@H]2CC[C@H](Oc3cccc(F)c3)[C@@H]2C1,-9.72%
19,CN(C)S(=O)(=O)N1C[C@H]2CCC[C@@]2(COCC2CC2)C1,0.536%
20,Cc1nc(CN2CCO[C@@H]3CN(Cc4ccccn4)CC[C@@H]3C2)cs1,-1.41%
21,O=C(c1ccnnc1)N1CCN2C[C@H](OCc3ccccn3)C[C@H]2C1,0.376%
22,COCCC(=O)N1CCC2(COCc3c(C)nc(NCC4CC4)nc32)C1 (centres undefined),11.8%
23,c1cncc(COCC2CC[C@H]3[C@H]2OCCN3Cc2ccoc2)c1 (some centres undefined),3.35%
24,O=C(Nc1ccccc1)[C@H]1CN2CC[C@H]1C[C@@H]2Cn1cc(CCO)nn1,-1.69%
25,Cn1ccnc1C(=O)NC[C@H]1OC[C@@H]2CCN(S(C)(=O)=O)C[C@@H]21,12.7%

row,SMILES,Percent Effect
1,Cc1ncsc1CN1C[C@@H](OCC(=O)N(C)C)[C@H]2OCCC[C@H]21,-2.89%
2,CC(CN1CC[C@@H]2CCCC[C@@H]2C1)n1cnc2ccccc21 (some centres undefined),-9.76%
3,COCC(=O)N1CC[C@H]2OCC[C@@]2(c2nc(C)no2)C1,-7.69%
4,Cc1noc([C@H]2CC[C@@H]3[C@@H](CCN3S(=O)(=O)C3CC3)O2)n1,16.5%
5,O=C1NC(c2ccccc2)=N[C@@]12CC[C@@H]1CN(Cc3ccco3)C[C@@H]12,-1.45%
6,O=C([C@H]1C[C@H]2OCC[C@H]2N(CC2CCOCC2)C1)N1CCCCO1,-11.4%
7,CN(C)S(=O)(=O)N1C[C@@H]2CC[C@H](C1)N(Cc1ccc3c(c1)OCCO3)C2,-5.61%
8,Cn1cc(C(=O)NC[C@H]2OC[C@@H]3CCN(C4CCOCC4)C[C@@H]32)cn1,-8.58%
9,c1cnc(NC[C@@H]2CCC[C@@H]3CN(Cc4cccnc4)C[C@@H]32)nc1,9.72%
10,Cc1ccc2[nH]c(CO[C@H]3CN(C(=O)C4CC4)C[C@H]3F)nc2c1,-1.53%
11,Cc1nccc([C@@H]2C[C@@H]3CCN(Cc4c(C)noc4C)C[C@H]3O2)n1,9.38%
12,CC(C)=CCN1C[C@H]2CC[C@@H]1CN(CCC(=O)NCc1ccco1)C2,-17.3%
13,CO[C@H]1CN(Cc2ccc(C)o2)[C@@H]2CCCO[C@H]12,-4%
14,Cc1cccc2nc(C(=O)N3CCCC[C@]4(C)NC(=O)CCC[C@H]34)cn12,-8.66%
15,CN1CCN(C(=O)C[C@@H]2COC[C@H]3CN(c4ccncn4)C[C@@H]23)CC1,-11.8%
16,N#Cc1ccccc1CN1C[C@@H]2CC[C@H](C1)N(CC1CC1)C2=O,-3.85%
17,Cc1noc([C@@]23CCO[C@@H]2CCN(C(=O)CN(C)C)C3)n1,-12.4%
18,CC(=O)N1CCC(N2CCN3C(=O)N(c4ccccc4)C[C@H]3C2)CC1,-1.27%
19,CN(Cc1ccco1)[C@@H]1CN(Cc2cccnc2)C[C@@H]2CCCO[C@@H]21,6.33%
20,CC(C)OC(=O)N1C[C@H]2CC[C@@H]1CN(C(=O)c1ccccc1)C2,-3.47%
21,O=C(NCC1CCOCC1)[C@H]1C[C@@H]2CCN(c3nncs3)C[C@@H]2O1,-12.4%
22,O=C(NC1CCC1)[C@@H]1C[C@@H]2CCN(Cc3cccs3)C[C@@H]2O1,-6.23%
23,Cc1noc(C)c1CN1C[C@H]2CNC[C@H]2C1,3.63%
24,COCCN1C[C@@H]2CN(Cc3cccc(F)c3)CCC[C@]2(C(=O)O)C1,-13.3%
25,Cc1nc(-c2ccc(CC(=O)N3CCN(C(=O)C4CC4)CC3)cc2)cs1,7.62%

row,SMILES,Percent Effect
1,CCS(=O)(=O)N1CC[C@@H]2[C@H](COCC3CC3)CN(C)C(=O)[C@@H]2CC1,-4.29%
2,Cc1noc([C@@]23CCO[C@@H]2CCN(C(=O)c2c(C)noc2C)C3)n1,-20.2%
3,C[C@H]1C[C@H]2CN(C(=O)CCOc3ccccc3)CC[C@H]2O1,5.83%
4,COc1ccc(CN2CCCC2)cc1Oc1ccc2c(c1)CC(CN)O2 (centres undefined),-30%
5,O=C(Nc1cnccn1)[C@@H]1CCO[C@@H]2CCN(Cc3ccsc3)C[C@@H]21,-0.52%
6,CC(C)N1CC[C@H]2[C@H](C[C@@H](Cn3cncn3)N2c2nccs2)C1,9.71%
7,CCc1ccc(CN2C[C@@H]3COC[C@H](NS(C)(=O)=O)[C@@H]3C2)o1,-9.73%
8,C[C@H]1C[C@H]2CN(C(=O)c3cccc4c3OCCO4)CC[C@H]2O1,-0.751%
9,Cc1nc(COC[C@@]23CCC[C@@H]2CN(Cc2cnn(C)c2)C3)cs1,2.95%
10,Cc1cccc(CN2CC[C@H]3C[C@H](C)O[C@@H]3C2)n1,-3.13%
11,COc1cc2c(cc1-c1nc3c(cnn3C(C)C)[nH]1)OCO2,56.2%
12,CC(=O)N1CC[C@H]2CC(=O)N(C3CCCCC3)CC[C@H]2C1,-8.93%
13,Cc1cccc(CN2C[C@@H]3CN(C(=O)c4ccsc4)C[C@@H]3C2=O)c1,5.73%
14,O=C(N1CCOCC1)N1C[C@H]2CC[C@@H]1CN(C1Cc3ccccc3C1)C2,4.16%
15,Cc1nc(-c2ccc(CC(=O)N3CCNC(=O)C3)cc2)cs1,-0.00295%
16,CC(C)NC(=O)[C@H]1C[C@@H]2[C@@H](C1)OCCN2Cc1nccs1,-14.4%
17,Cc1cnc(N2C[C@@H]3[C@@H](C(=O)NC(C)C)CCS(=O)(=O)[C@@H]3C2)nc1,8.69%
18,CN1C[C@@H](F)[C@@H](OCc2nc3ccc(C#N)cc3[nH]2)C1,-10.4%
19,Cc1ccccc1CN1C[C@@H](C(=O)N2CCCCO2)C[C@H]2OCC[C@H]21,-6.2%
20,CC1=N[C@@]2(CC[C@@H]3CN(CC4CC4)C[C@@H]32)C(=O)N1CC1CC1,-5.13%
21,CC(=O)N1[C@H](Cn2cncn2)C[C@@H]2CN(Cc3ccccn3)CC[C@@H]21,-7.75%
22,Cc1ccc(CN2CC[C@@H]3[C@@H]2CCN3C(=O)Cc2cccs2)o1,16.6%
23,CN(C)C(=O)[C@@H]1C[C@@H]2CCN(Cc3ccncc3)C[C@@H]2O1,7.41%
24,CN(C)C(=O)N1CC[C@H]2[C@H]1CCN2c1nncs1,-2.44%
